Compounds with a hit are over-represented: about 22% of the library has one in this group of screens.
CYP2C9 inhib: human CYP2C9 inhibition. P11712. CYP2C9 Supersomes, luciferin-H conversion, luminescence. inhibition, % at 5 µM. actives 20% (n = 96,000). AID 777;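 active = blocking of liver enzyme CYP2C9 beyond about 50% at 5 µM, limit read from the data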
CYP2C19 act: activators of human cytochrome P450 2C19; P33261; recombinant CYP2C19, luciferin-H EGE luminescence; stronger effect = higher value; 0 = fully inhibited enzyme, 1 = untreated enzyme; activation factor at 5 µM; 96,000 tested, under 10 active; AID 1025;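 active = activation factor of at least 2 at 5 µM in the primary screen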
Target sequence (P33261 whole entry, looked up): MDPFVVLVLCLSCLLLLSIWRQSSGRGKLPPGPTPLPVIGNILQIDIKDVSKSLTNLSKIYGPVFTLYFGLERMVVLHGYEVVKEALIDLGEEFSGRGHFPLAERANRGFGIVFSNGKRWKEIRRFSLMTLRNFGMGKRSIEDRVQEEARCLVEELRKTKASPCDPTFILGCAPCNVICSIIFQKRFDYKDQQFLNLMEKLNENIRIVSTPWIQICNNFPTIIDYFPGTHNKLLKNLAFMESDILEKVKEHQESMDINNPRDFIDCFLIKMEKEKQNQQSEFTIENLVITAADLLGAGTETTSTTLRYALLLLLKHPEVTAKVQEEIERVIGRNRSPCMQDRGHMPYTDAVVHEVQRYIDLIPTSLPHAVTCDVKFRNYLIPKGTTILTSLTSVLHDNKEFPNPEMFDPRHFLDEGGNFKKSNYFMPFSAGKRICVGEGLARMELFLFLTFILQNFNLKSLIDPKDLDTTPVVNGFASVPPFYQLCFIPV
CYP2C19 inh: human CYP2C19 inhibition; P33261; CYP2C19 Supersomes, luciferin-H EGE luminescence, 30 min; inhibition, % at 5 µM; actives 21% (n = 96,000);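 active = CYP2C19 inhibition above a set limit at 5 µM in the primary screen, cut at about 50% in these data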
CYP2C9 act: increases human cytochrome P450 2C9 activity; recombinant CYP2C9, luciferin-H conversion, luminescence; stronger effect = higher value; factor 1 = untreated enzyme, 0 = blocked; activation factor at 5 µM; AID 1024; P11712; actives 1.4% (n = 96,000);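 active = activation factor of 2 or more for CYP2C9 at a 5 µM dose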
Measles CPE: protection of cells from measles virus; Measles virus-infected cells, CPE protection, absorbance; protection (pct of control), % at 4 µM; actives 1.5% (n = 140,000); in the data active = protection mostly above about 24%, no sharp cut-off; inactive = mostly below about 26%
Each line names hits and unclear results; the compound was inactive in the other large screens.

O=C(Nc1ccc(N2CCN(C(=O)c3ccco3)CC2)cc1)c1cccs1	none
Cc1nc2c(c(C)nn2-c2ccccc2)c(C)c1Cl	none
Cc1cccc(-n2ccnc2SCC(=O)Nc2cc(C)on2)c1	Measles CPE 30
Cc1ccc(S(=O)(=O)N(C)c2ccc(C(=O)N3CCCCC3)cc2)cc1	CYP2C9 inhib 74, CYP2C19 inh 55
c1ccc2c(c1)nc1n2CCS1	CYP2C19 inh 62.5
COc1ccc(C2=CC(c3ccc(OC)c(OC)c3)n3nnnc3N2)c(OC)c1 (configuration not stated)	CYP2C9 inhib 97.0, CYP2C19 inh 89.5
Cc1cccc(NC(=O)CN2C(=O)NC(C)(c3ccc4c(c3)OCO4)C2=O)c1 (configuration not stated)	CYP2C9 inhib 67
CCCCCC(/C=N/Nc1ccc(S(=O)(=O)N2CCOCC2)cc1[N+](=O)[O-])=C\c1ccccc1	CYP2C9 inhib 82
CC(C)(C)c1cc(C(=O)N2CCN(c3ncccn3)CC2)ccn1	none
COc1ccc(NC(=S)NCCc2ccccc2)c(OC)c1	CYP2C19 inh 89.5
O=C(CSc1nc2ccccc2s1)N1CCCCC1	CYP2C19 inh 84
O=C(c1ccco1)N1CCN(C(=O)C2Cc3ccccc3CN2S(=O)(=O)c2ccc(F)cc2)CC1 (configuration not stated)	CYP2C19 inh 76
CP(=O)(COC(=O)c1ccccc1)COC(=O)c1ccccc1	none
O=C1C2ON(c3ccccc3)C(c3cccnc3)C2C(=O)N1c1ccc(Cl)c(Cl)c1 (configuration not stated)	CYP2C19 inh 68
CCN(CC)S(=O)(=O)c1ccc(Cl)c(C(=O)NC)c1	Measles CPE 45
Cc1ccc2c(c1)C(c1ccccc1)N(C(=O)c1ccc(Br)o1)CC(=O)N2 (configuration not stated)	CYP2C9 inhib 74
CC(=O)c1c(C)[nH]c(C(=O)NC2=NCCS2)c1C	CYP2C9 inhib 64.0
Cc1cccc(-c2nc(CSCC(=O)N3CCN(Cc4ccc5c(c4)OCO5)CC3)c(C)o2)c1	CYP2C19 inh 70
COc1cc2c(cc1OC)C1=C(C#N)CC/C(=N\S(=O)(=O)c3cccc(Cl)c3)N1CC2	CYP2C9 inhib 63
O=C(Nc1ccon1)c1ccc(Br)o1	none
Cc1ccc(/C=C/C(=O)Nc2nnc(C)s2)o1	Measles CPE 20.1 (no result: CYP2C9 inhib, CYP2C19 act, CYP2C19 inh, CYP2C9 act)
COc1ccc2ccccc2c1C1CC(=O)N2CN(C)CSC2=C1C#N (configuration not stated)	none
COC(=O)Cn1cnc2ccccc2c1=O	none
Fc1ccccc1N1CCN(C(c2cccs2)c2nnnn2CCc2ccccc2)CC1 (configuration not stated)	CYP2C9 inhib 57, CYP2C19 inh 70
COc1ccc(-c2nn(C)c(=O)c3ccccc23)cc1NS(C)(=O)=O	CYP2C9 inhib 51
CCOC(=O)c1[nH]c2ccccc2c1NC(=O)C1CCCCC1	none (no result: CYP2C9 inhib, CYP2C19 act, CYP2C19 inh, CYP2C9 act)
CCC(=O)n1nc(-c2ccc(Cl)cc2)nc1NCc1ccccc1	CYP2C9 inhib 50
C/C(CCN1CCCCc2nc(C)c(C)cc21)=N\O[C@@H](C)CN1CCCCc2nc(C)c(C)cc21	none (no result: CYP2C9 inhib, CYP2C19 act, CYP2C19 inh, CYP2C9 act)
COc1ccc(/C=N/NC(=O)CSCC(=O)Nc2ccccc2)cc1OC	none
N#C/C(=C\c1ccc(Sc2ccc(Cl)cc2)o1)c1nc2ccccc2[nH]1	none (no result: CYP2C9 inhib, CYP2C19 act, CYP2C19 inh, CYP2C9 act)
Cc1cc(NC(=O)c2cc(-c3ccccc3)on2)n(-c2ccccc2)n1	none
CCOc1cc(S(=O)(=O)N(CC)CC)ccc1Br	CYP2C19 inh 95
COc1cc(NS(=O)(=O)c2ccc(NC(=O)c3ccco3)cc2)nc(OC)n1	none
CC(C)(C)c1ccccc1NC(=O)Cn1c(=O)cnc2ccccc21	none (no result: CYP2C9 inhib, CYP2C19 act, CYP2C19 inh, CYP2C9 act)
Cc1ccc2nc(Cc3ccc(N)cc3)oc2c1	CYP2C19 inh 69
O=C(N/C(=C/c1cccs1)C(=O)N1CCCCCC1)c1ccccc1	none (no result: CYP2C9 inhib, CYP2C19 act, CYP2C19 inh, CYP2C9 act)
O=C1CC(=Nc2ccccc2)NN1c1ccccc1	CYP2C9 inhib 84
CCOC(=O)C(C(=O)Nc1ccccn1)C1CCCCC1 (configuration not stated)	none
CCc1ccc(C2CC(=O)NC(SCC(=O)OC(C)C)=C2C#N)cc1 (configuration not stated)	CYP2C9 inhib 93, CYP2C19 inh 87
COc1cc(C(=O)OCC(=O)Nc2c(F)c(F)c(F)c(F)c2F)cc(OC)c1OC	CYP2C19 inh 78
CC(C)(C)c1ccccc1NC(=S)NCc1ccccc1	none (no result: CYP2C9 inhib, CYP2C19 act, CYP2C19 inh, CYP2C9 act)
Cn1c(C(=O)N2CCC(C(=O)N3CCOCC3)CC2)cc2sccc21	none
